# Marburg entry inh – blocks Marburg virus binding to or entry into cells | Marburg virus pseudotyped entry inhibition, cell reporter | Potency, µM (top dose mostly 37.8 µM), most hits filed as inhibitors | 1.8% of 300,000 active | AID 540276; calls by dose curve; tested in HEK293 cells
# Lassa entry inh – inhibitors of Lassa virus binding or cell entry; Lassa virus pseudotype entry inhibition, cell reporter; Potency, µM (series often up to 37.9 µM), most hits filed as inhibitors; 1.2% of 300,000 active; calls by dose curve; tested in HEK293 cells; note: nearly all actives have a fitted effect of over 50% in size
# HCV inh – blocks hepatitis C virus; Huh7.5.1 HCVcc-Cre infection, luciferase reporter, 44 h; Potency, µM (series often up to 41.8 µM), hits mostly inhibitors; 3.4% of 340,000 active; AID 651820; active = well fitted inhibition curve with a large enough effect; inconclusive = small, poorly fitted or top-dose-only effect, or another doubt; inactive = no such curve, though single readings can be large or run the other way
#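 Reporter virus HCVcc-Cre (~0.5 moi) infects cells exposed to compound; seeding density 1,000 cells/well with 4 h settling beforehand. Luminescence, 15 sec read, taken 44 h post-infection following a 15 min RT substrate incubation.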
# Cycloheximide cs – counter-screen hit for Shiga toxin inhibitors, cycloheximide. 12% of 300,000 active. AID 2314. cell reporter, cycloheximide protein synthesis inhibition counterscreen. max response, %; in the data active = max response mostly above about 13%, no sharp cut-off; inactive = mostly below about 14%; note: read at 38.3 µM for the half of the compounds with a filed dose
# FMDV inh – foot and mouth disease virus antiviral activity; FMDV antiviral cell-based qHTS; Potency, µM (titrated, usually from 57.9 µM), actives largely listed as inhibitors; 1.2% of 410,000 active; calls by dose curve; tested in HEK293T cells; note: read-out not given here; nearly all actives have a fitted effect of over 45% in size
# Shiga inhibitor – blocks Shiga toxin action in Vero cells; 9.2% of 290,000 active; Vero cells, Shiga toxin protein synthesis inhibition reporter; inhibition, % at 38.7 µM; AID 2315; in the data active = inhibition mostly above about 28%, no sharp cut-off; inactive = mostly below about 43%
# Numbers stand for hits; – = inactive; ? = inconclusive; · = not tested or not shown; + = active, no number; [ ] = remark or other dose. This is a sample that favours compounds with a hit; in the whole collection about 13% have one here.
SMILES,Marburg entry inh,Lassa entry inh,HCV inh,Cycloheximide cs,FMDV inh,Shiga inhibitor
CC1CCN(S(=O)(=O)c2ccc3c(ccc(=O)n3CC(=O)NCc3ccccc3Cl)c2)CC1,·,–,·,·,–,·
Cc1oc2ccc(O)cc2c1C(=O)OC(C)C,–,–,?,22,·,–
CC1(CCl)N([O-])C2=C(CCCC2)[N+]1=O (configuration not stated),–,–,–,14.3,–,–
CCC1(CC)Nc2ccccc2C(=O)N1c1ccc(NC(C)=O)cc1,–,–,–,12,–,–
CCCn1cc(CN2CCc3ccc(NC(=O)C4CCCO4)cc3C2)c(C)n1 (configuration not stated),–,–,–,–,–,–
Cc1ccc(O)c(-c2cc3ccccc3[nH]2)c1,–,–,–,28.0,–,33.3
O=C(CSc1ccc(-c2cccnc2)nn1)N1CCCc2ccccc21,·,·,·,–,·,–
Cc1cc(-n2nnc3ccccc32)nc2ccccc12,–,–,?,14.9,–,–
Cc1ccccc1C(=O)NC(=S)Nc1ccccc1C(F)(F)F,–,–,–,–,–,–
CC(OC(=O)C1CCN(S(=O)(=O)c2ccc(F)cc2)CC1)C(=O)NC1CCCCC1C (configuration not stated),–,–,–,·,–,·
CCCC(=O)Nc1ccc(C(=O)NCCc2ccc(F)cc2)cc1,?,–,–,24.0,–,–
C/C=C/c1ccc(OCCn2cncn2)c(OC)c1,–,–,–,–,–,–
Cn1ncc(Br)c1C(=O)N/N=C/c1ccc(OS(=O)(=O)c2ccccc2)cc1,–,–,–,–,–,–
c1cnc2c(c1)ncn2C1CCNCC1,·,–,·,·,–,·
Cc1ccc([N+](=O)[O-])c(C(=O)N/N=C/c2cccnc2)c1,–,–,–,–,–,–
COc1ccc(/C=N/N2CCOCC2)cc1OCc1ccccc1,–,–,–,–,–,–
COc1ccc(-c2noc(-c3ccccc3C(=O)Nc3cccnc3)n2)cc1,?,–,10µM,–,?,–
Cc1cc(C(=O)OCC(=O)N2CC(C)OC(C)C2)c2ccccc2n1 (configuration not stated),?,?,–,·,–,·
Cc1cc(C)c(C(N)=O)c(SCC(=O)c2cc(C)n(-c3cc(C)on3)c2C)n1,·,·,2.2µM,·,?,·
O=C(Nc1nnc(-c2ccc(F)cc2)o1)c1ccc(S(=O)(=O)N2CCOCC2)cc1,7.9µM,?,–,–,–,–
CCc1nnc(NC(=O)c2cccc(S(=O)(=O)N3CCCCC3)c2)s1,–,–,–,–,–,–
CCOc1cc(-c2nnc(-c3ccco3)o2)cc(OCC)c1OCC,–,–,?,22,–,+
CCOc1ccc(/C=N/O)cc1,–,·,–,–,–,–
C=CCOc1ccc(/C(CC)=N/O)cc1OC,–,–,–,–,–,–
Cc1ccc(-c2noc(-c3ccccc3NC(=O)C3CC(=O)N(c4ccc(C)cc4)C3)n2)cc1 (configuration not stated),–,–,·,·,–,·
SMILES,Marburg entry inh,Lassa entry inh,HCV inh,Cycloheximide cs,FMDV inh,Shiga inhibitor
CCOc1cccc(CNCCc2c(C)[nH]c3ccc(OC(F)(F)F)cc23)c1O,·,·,?,–,14µM,–
Cc1ccc(C(=O)COC(=O)CNC(=O)Cc2ccccc2)cc1,?,–,–,–,–,–
c1ccc(SCCCCN2CCOCC2)cc1,·,·,–,15,–,–
CCc1nc(SCC(=O)Nc2ccccc2OC)c2c(C)c(C)sc2n1,?,?,?,–,?,–
CCOCCn1c(CN2CCN(C(c3ccccc3)c3ccccc3)CC2)nc2c1c(=O)n(C)c(=O)n2C,–,–,–,–,–,–
Cc1c(NC(=O)c2cc(-c3ccccc3)nc3ccccc23)c(=O)n(-c2ccccc2)n1C,?,–,–,·,–,·
CC(C)(C)c1ccc(OCCC(=O)Nc2cccc(S(=O)(=O)NC3=NCCCCC3)c2)cc1,?,10µM,14µM,·,?,·
O=[N+]([O-])c1ccc(-c2nc(C(Cl)Cl)c3ccccc3n2)cc1,?,?,2µM,–,–,–
COc1ccc(N/C=C\C(=O)c2ccc(Br)cc2)cc1OC,?,–,–,28.5,–,–
CCc1nnc(NC(=O)CSc2ccc(-c3nc4ccc(C)cc4[nH]3)cn2)s1,–,?,–,32.5,–,50.8
CC(=O)Nc1ccc(SCC(c2ccccc2)N2CCN(C)CCC2=O)cc1 (configuration not stated),·,·,·,68,·,116
COC(=O)c1ccc(-n2c(C)cc(C(=O)COC(=O)C3=COCCO3)c2C)cc1,–,–,–,·,–,·
O=C(Nc1nccs1)c1cn2ccccc2n1,·,·,–,–,–,–
CC(C)(C)C(=O)Nc1ccc(C(=O)N/N=C/c2ccccc2OC(=O)c2ccc(Cl)cc2)cc1,?,?,10µM,–,–,–
CC(=O)NC(=S)Nc1ccc(NC(=S)NC(=O)/C=C/c2ccco2)cc1,–,?,–,–,–,–
CCOc1cccc(C(=O)Nc2ccc3[nH]ncc3c2)c1,–,?,–,36,?,22
Cc1nc2ccccn2c(=O)c1NC(=O)COc1ccccc1,·,·,·,·,–,·
Cc1ccc(CNC(=O)C2CCCN(c3nn4cc(-c5ccc(C)cc5)nc4s3)C2)cc1 (configuration not stated),·,?,·,·,–,·
CCOC(=O)c1c(NC(=O)CSc2ncnc3ccccc23)sc(C(C)=O)c1C,–,–,11µM,–,25µM,–
COc1ccc(N(CCC(=O)Nc2ccccc2F)S(=O)(=O)c2ccc(C)cc2C)cc1,–,?,?,·,–,·
Cc1ccccc1C(=O)Nc1ccc2c(c1)OCO2,?,?,–,30,–,–
Cc1ccc(-c2nn(-c3ccccc3)cc2C(=O)O)o1,·,·,·,–,·,–
CCCCS(=O)(=O)N1C2=NC3=C(C(=O)N(CCOC)C3=O)C3N(C)c4ccccc4[C@]23C[C@H]1CO (some centres not stated),–,·,·,·,·,·
CC(C)(C)NC(=O)C1C(c2ccc(C(F)(F)F)cc2)=Nc2ccccc2N1C(=O)c1cccc2ccccc12 (configuration not stated),·,·,·,·,–,·
CCOC(=O)c1c(-c2ccccc2)nc2cc(C)ccn12,–,–,–,53.7,–,76.0
SMILES,Marburg entry inh,Lassa entry inh,HCV inh,Cycloheximide cs,FMDV inh,Shiga inhibitor
O=C1CN(/N=C/c2ccc([N+](=O)[O-])o2)C(=O)N1,?,?,25.1µM,–,–,–
S=c1nc(C2COc3ccccc3O2)[nH][nH]1 (configuration not stated),–,–,–,–,–,–
CCOc1ccccc1OCCCC(=O)ON=C(N)c1ccccc1,·,·,–,·,–,·
CCOc1ccc(/C=N/Nc2cc(N3CCOCC3)nc(C)n2)c(O)c1,·,·,–,–,?,–
COc1ccccc1N(O)C1CC(=O)N(c2ccc(Br)cc2)C1=O (configuration not stated),–,–,–,27.0,–,41.9
CCCCC(=O)Nc1ccc(C(=O)NCCc2ccccc2)cc1,?,–,–,30.6,–,–
CCCCn1nnc(NC(=O)c2ccco2)n1,?,?,–,26,–,13

# Screening results from PubChem.
